The source of these data is PMC7862700, “An all-to-all approach to the identification of sequence-specific readers for epigenetic DNA modifications on cytosine”.

The first assay addresses T1, FLI1 (Homo sapiens, UniProt Q01543 1-452).
T1 sequence: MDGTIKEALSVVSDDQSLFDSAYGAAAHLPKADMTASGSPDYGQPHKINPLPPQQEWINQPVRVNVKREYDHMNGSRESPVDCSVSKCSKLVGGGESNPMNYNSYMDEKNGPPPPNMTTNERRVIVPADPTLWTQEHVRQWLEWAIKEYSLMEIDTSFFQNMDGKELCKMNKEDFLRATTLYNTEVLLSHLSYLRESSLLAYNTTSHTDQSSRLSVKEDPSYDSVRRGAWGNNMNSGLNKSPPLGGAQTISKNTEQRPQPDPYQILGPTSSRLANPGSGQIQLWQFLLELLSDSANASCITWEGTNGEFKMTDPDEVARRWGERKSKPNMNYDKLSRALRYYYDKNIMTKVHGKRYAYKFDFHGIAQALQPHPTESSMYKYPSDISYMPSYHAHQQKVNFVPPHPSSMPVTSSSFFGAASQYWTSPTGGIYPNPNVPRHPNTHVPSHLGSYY
The experiment in a line: DAPPL (digital affinity profiling via proximity ligation, sequencing); 10 mM Tris-HCl pH 7.5, 50 mM NaCl, 1 mM DTT, 4% glycerol, room temperature, 30 min; GST-TFs on glutathione beads, 16-mer random dsDNA library, 0.1% formaldehyde crosslink after washing; high values mean tight binding. Particulars: protein: recombinant; tags: N-terminal GST; dsDNA, one strand shown. The gist of the method: (§1)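 Yeast served to express human transcription factors as GST fusions, which were then captured on glutathione beads and labelled with DNA barcodes. Pooled with a tag-only sample, they were incubated with 200 nmole of a 16-mer random double-stranded DNA library for 30 min at room temperature in Tris/NaCl/DTT/glycerol buffer, washed, crosslinked with 0.1% formaldehyde, ligated by proximity, amplified by PCR and sequenced. Dividing each hexamer's read frequency for a factor by its frequency for the tag-only sample gives the binding signal.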
For the sequence ACCTAA, the binding signal was 1.19 fold enrichment (6-mer frequency, TF over GST control). For the sequence CTACAC, the binding signal was 1.3 fold enrichment (6-mer frequency, TF over GST control).

For TATCCA, the binding signal is 1.3 fold enrichment (6-mer frequency, TF over GST control).

Consider GATTAC, for which the binding signal is 1.16 fold enrichment (6-mer frequency, TF over GST control). On the same count and under the same terms, then GACTTC, with 2.39 fold enrichment (6-mer frequency, TF over GST control); and TATAAA, with 1.17 fold enrichment (6-mer frequency, TF over GST control). For the sequence CACGAT, the binding signal was 1.4 fold enrichment (6-mer frequency, TF over GST control). As for TTATGA, the binding signal is 1.15 fold enrichment (6-mer frequency, TF over GST control). On the same count and under the same terms, then TAGCTT, with 1.18 fold enrichment (6-mer frequency, TF over GST control). Same read-out and setting: then TATTCA, with 1.31 fold enrichment (6-mer frequency, TF over GST control). The same measure, in the same setting: the same measure for ACCTCT: 1.32 fold enrichment (6-mer frequency, TF over GST control); for TCCCCC: 1.59 fold enrichment (6-mer frequency, TF over GST control); for TCGACA: 1.38 fold enrichment (6-mer frequency, TF over GST control). Take AGTATT: the binding signal is 1.12 fold enrichment (6-mer frequency, TF over GST control).

ATGTTA: the binding signal was 1.24 fold enrichment (6-mer frequency, TF over GST control). As for CATTTG, the binding signal was 1.23 fold enrichment (6-mer frequency, TF over GST control).

In the case of GCACTT, the binding signal is 1.61 fold enrichment (6-mer frequency, TF over GST control). On the same count and under the same terms, the same measure for TCACTC: 1.16 fold enrichment (6-mer frequency, TF over GST control); for CCCGCT: 1.38 fold enrichment (6-mer frequency, TF over GST control); for ATTAAT: 1.23 fold enrichment (6-mer frequency, TF over GST control). Turning to AACTAC, the binding signal was 1.42 fold enrichment (6-mer frequency, TF over GST control). In the case of ACTTTC, the binding signal is 1.55 fold enrichment (6-mer frequency, TF over GST control). As to CATTTA, the binding signal was 1.28 fold enrichment (6-mer frequency, TF over GST control). Same read-out and setting: then GCTCTC, with 1.43 fold enrichment (6-mer frequency, TF over GST control). Still for that read-out and setting: the same measure for GCTTTA: 1.19 fold enrichment (6-mer frequency, TF over GST control); for CCTGAT: 1.27 fold enrichment (6-mer frequency, TF over GST control). Still for that read-out and setting: the same measure for ATTCCT: 1.46 fold enrichment (6-mer frequency, TF over GST control). As to AGTGCT, the binding signal was 1.47 fold enrichment (6-mer frequency, TF over GST control). Still for that read-out and setting: then AGCAAT, with 1.07 fold enrichment (6-mer frequency, TF over GST control). TTTTTC: the binding signal was 1.21 fold enrichment (6-mer frequency, TF over GST control). On to ATGCTA, for which the binding signal is 1.21 fold enrichment (6-mer frequency, TF over GST control).

As to CAAGAT, the binding signal was 1.04 fold enrichment (6-mer frequency, TF over GST control). Still for that read-out and setting: then CTTTAT, with 1.19 fold enrichment (6-mer frequency, TF over GST control). On the same count and under the same terms, the same measure for TCTAAT: 1.2 fold enrichment (6-mer frequency, TF over GST control); for AGCTTA: 1.06 fold enrichment (6-mer frequency, TF over GST control); for TTGAAT: 1.11 fold enrichment (6-mer frequency, TF over GST control). The same measure, in the same setting: then CAATAT, with 1.27 fold enrichment (6-mer frequency, TF over GST control); and TTAAAC, with 1.22 fold enrichment (6-mer frequency, TF over GST control). Take AATTCG: the binding signal is 1.29 fold enrichment (6-mer frequency, TF over GST control).

For the sequence TGACCC, the binding signal was 1.34 fold enrichment (6-mer frequency, TF over GST control).

Another assay has as its target T2, ELK1 (Homo sapiens, UniProt P19419 1-428).
T2 sequence: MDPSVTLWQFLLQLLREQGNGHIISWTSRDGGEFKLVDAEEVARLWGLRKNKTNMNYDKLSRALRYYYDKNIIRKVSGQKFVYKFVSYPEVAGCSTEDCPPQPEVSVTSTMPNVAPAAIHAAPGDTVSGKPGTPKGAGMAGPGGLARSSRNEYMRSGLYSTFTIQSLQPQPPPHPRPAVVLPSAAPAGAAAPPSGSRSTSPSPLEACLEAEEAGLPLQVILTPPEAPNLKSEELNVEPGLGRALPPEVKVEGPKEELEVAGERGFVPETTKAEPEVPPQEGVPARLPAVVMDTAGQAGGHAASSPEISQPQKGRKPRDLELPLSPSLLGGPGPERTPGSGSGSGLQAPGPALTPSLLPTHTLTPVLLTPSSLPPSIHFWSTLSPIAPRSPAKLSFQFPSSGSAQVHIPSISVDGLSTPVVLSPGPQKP
The assay is described as above. The following applies: protein: recombinant; tags: N-terminal GST; dsDNA, one strand shown. The gist of the method:
as §1
As for ACCTAA, the binding signal was 1.08 fold enrichment (6-mer frequency, TF over GST control). The same measure, in the same setting: then CTACAC, with 1.27 fold enrichment (6-mer frequency, TF over GST control); and TATCCA, with 1.36 fold enrichment (6-mer frequency, TF over GST control). Same read-out and setting: the same measure for GATTAC: 1.1 fold enrichment (6-mer frequency, TF over GST control); for GACTTC: 2.65 fold enrichment (6-mer frequency, TF over GST control); for TATAAA: 1.29 fold enrichment (6-mer frequency, TF over GST control). The same measure, in the same setting: then CACGAT, with 1.26 fold enrichment (6-mer frequency, TF over GST control); and TTATGA, with 1.15 fold enrichment (6-mer frequency, TF over GST control). On to TAGCTT, for which the binding signal was 1.26 fold enrichment (6-mer frequency, TF over GST control). On the same count and under the same terms, then TATTCA, with 1.26 fold enrichment (6-mer frequency, TF over GST control); and ACCTCT, with 1.37 fold enrichment (6-mer frequency, TF over GST control). The same measure, in the same setting: then TCCCCC, with 1.54 fold enrichment (6-mer frequency, TF over GST control). Turning to TCGACA, the binding signal is 1.27 fold enrichment (6-mer frequency, TF over GST control). For the sequence AGTATT, the binding signal is 1.19 fold enrichment (6-mer frequency, TF over GST control).

In the case of ATGTTA, the binding signal is 1.25 fold enrichment (6-mer frequency, TF over GST control). Same read-out and setting: then CATTTG, with 1.32 fold enrichment (6-mer frequency, TF over GST control); and GCACTT, with 2 fold enrichment (6-mer frequency, TF over GST control). TCACTC: the binding signal was 1.19 fold enrichment (6-mer frequency, TF over GST control). Still for that read-out and setting: the same measure for CCCGCT: 1.31 fold enrichment (6-mer frequency, TF over GST control); for ATTAAT: 1.24 fold enrichment (6-mer frequency, TF over GST control).
